MEP2 TOR yeast = modulators of MEP2-GFP levels in yeast, primary screen, S. cerevisiae, multiplex flow cytometry, MLPCN library | GFP response vs DMSO, % at 10 µM | S. cerevisiae MEP2-GFP strain, 3 h; 100% = DMSO control level | hit rate 0.51% among 330,000;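 active means GFP response versus DMSO above a set limit, roughly screen mean plus 3 SD, cut at about 180% in these data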;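 further: median GFP fluorescence of the barcode-gated MEP2-GFP cells per well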
RPL19A TOR yeast = RPL19A-GFP expression modulators in yeast, primary screen, cell-based, S. cerevisiae, multiplex flow cytometry, MLPCN | percent response vs DMSO, % at 10 µM | S. cerevisiae RPL19A-GFP strain, 3 h; stronger effect = lower value | AID 2025, 2009 | hit rate 0.3% among 330,000;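 active means percent response vs DMSO below 50%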;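 further: median channel GFP fluorescence of the barcoded RPL19A-GFP strain; ratio of sample median GFP to plate DMSO average so 100% = DMSO; lower means less RPL19A-GFP as with rapamycin TOR inhibition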
AGP1-GFP MLPCN = modulators of AGP1-GFP expression in yeast TOR pathway, primary screen, cell-based, multiplex flow cytometry, S. cerevisiae, MLPCN library | GFP response vs DMSO, % at 10 µM | 3 h; GFP as percent of DMSO wells | hit rate 0.02% among 320,000 | AID 2066, 2009;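 active means GFP response relative to DMSO above a set limit, near screen average plus 3 SD, cut at about 150% in these data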;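 further: median GFP channel fluorescence of the gated AGP1 strain per well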
LAP4 TOR yeast = modulators of LAP4-GFP expression in yeast, primary screen, S. cerevisiae, multiplex flow cytometry, MLPCN library; 3 h; median GFP as percent of DMSO wells; GFP response vs DMSO, % at 10 µM; hit rate 0.34% among 320,000; AID 2023, 2009;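 active means GFP response vs DMSO above a set limit, about the screen mean plus 3 SD, cut at about 150% in these data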
CIT2-GFP yeast = modulators of CIT2-GFP expression in yeast, primary screen, S. cerevisiae, GFP fusion, multiplex flow cytometry, MLPCN library. hit rate 0.065% among 320,000. AID 2029, 2009. GFP response vs DMSO, % at 10 µM. S. cerevisiae CIT2-GFP strain, 3 h; 100 means same as DMSO wells;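 active means GFP response relative to DMSO above a set limit, near the screen mean plus 3 SD, cut at about 150% in these data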;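 further: ratio of well median GFP fluorescence to mean of DMSO wells on the plate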
LAP4 cherry2 = LAP4-GFP expression modulators in yeast, confirmation, cell-based, second cherry pick, flow cytometry; hit rate 20% among 590; S. cerevisiae LAP4-GFP strain, 3 h; AID 2621, 2010; shares compounds with LAP4 TOR yeast; GFP response vs DMSO, % at 10 µM;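 active means GFP signal as percent of the solvent control above about 150%, meaning raised reporter expression, limit read from the data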;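 further: ratio of well median GFP fluorescence to plate DMSO mean so 100% = DMSO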
MEP2 cherry2 = modulators of MEP2-GFP levels in yeast, confirmation, S. cerevisiae, flow cytometry GFP, second cherry picks; shares compounds with LAP4 TOR yeast; S. cerevisiae MEP2-GFP strain, 3 h; GFP response vs DMSO, % at 10 µM; hit rate 10% among 590;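 active means GFP signal above 150% of the solvent control wells, that is a rise of more than half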;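 further: median channel GFP fluorescence of all gated yeast cells per well; ratio of median GFP to plate DMSO average so 100% = DMSO level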
RPL19A GFP CP2 = RPL19A-GFP modulators in TOR pathway yeast, confirmation, cell-based, S. cerevisiae, flow cytometry, second cherry pick; shares compounds with LAP4 TOR yeast; S. cerevisiae RPL19A-GFP strain, 3 h; stronger effect = lower value; 100% means same as DMSO wells; GFP response vs DMSO, % at 10 µM; hit rate 3% among 590;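 active means under 65% GFP response relative to DMSO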;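 further: median GFP channel fluorescence per well over the all cells gate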
CIT2-GFP pick2 = modulators of CIT2-GFP expression in yeast, confirmation, flow cytometry, second cherry pick, single plex; S. cerevisiae CIT2-GFP strain, 3 h; DMSO control wells read 100%; shares compounds with LAP4 TOR yeast; GFP response vs DMSO, % at 10 µM; AID 2624, 2010; hit rate 8% among 590;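 active means GFP response vs DMSO above about 150%, limit read from the data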;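 further: median green fluorescence per well over all gated yeast cells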
AGP1-GFP pick2 = AGP1-GFP expression modulators, hit retest, confirmation, cell-based, flow cytometry, S. cerevisiae, cherry pick set 2; shares compounds with LAP4 TOR yeast; S. cerevisiae AGP1-GFP strain, 3 h; percent response vs DMSO, % at 10 µM; 590 tested, under 10 active;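 active means over 150 percent of DMSO response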;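 further: median GFP channel fluorescence over all cells without mother daughter split; sample median GFP divided by mean DMSO control so 100% equals DMSO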
s288c autofluor = compound autofluorescence in yeast s288c, dose response, artefact control for yeast TOR pathway GFP screen, s288c strain. shares compounds with LAP4 TOR yeast. S. cerevisiae s288c, 520 nm autofluorescence, flow cytometry, 3 h; stronger effect = higher value; zero means same as solvent-only cells. fluorescence change (kMESF span) at 33 µM. 610 tested, under 10 active. AID 2757, 2010;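 active means fluorescence span over the dose series, or activity score, above about 33, limit read from the data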
Yeast autofl DR = autofluorescence of compounds in yeast s288c, dose response, artefact control for yeast TOR pathway GFP screen, primary hits, KU SAR, s288c parental; shares compounds with LAP4 TOR yeast; S. cerevisiae s288c parental, compound autofluorescence, flow cytometry, 3 h; fluorescence change (span) at 33 µM; 110 tested, under 10 active; AID 488829, 2010;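 active means fluorescence change span, or the activity score built from it, above 25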
TORC1 bypass = wild-type yeast growth inhibition sparing TORC1 bypass cells, mechanism study for yeast TOR pathway GFP screen, BY4741 wild type, TORC1 bypass strain | 120 tested, under 10 active | growth rating (0-3) at 30 µM | AID 504456, 2011 | shares compounds with LAP4 TOR yeast | S. cerevisiae BY4741 spot growth rating, 48-72 h; stronger effect = lower value;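 active means growth rating at most 1 for wild type yeast while the TORC1 bypass strain still grows fully, rated 3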
Starred values were filed as active, the others as inactive; · = no result given; [ ] = another dose, or the depositor's remark. This is a sample that favours compounds with a hit; in the whole collection about 0.93% have one here.

SMILES	MEP2 TOR yeast	RPL19A TOR yeast	AGP1-GFP MLPCN	LAP4 TOR yeast	CIT2-GFP yeast	s288c autofluor	TORC1 bypass	others
C[C@]12C[C@H](O)[C@@H]3c4ccc(O)cc4CCC3[C@@H]1CCC2=O (stereo not given in full)	112	96	101	104	104	·	·
Cc1ccc(/C=C/C(=O)N2CCc3ccccc32)o1	100	101	88	168*[may fluoresce green]	92	·	·	LAP4 cherry2=105;MEP2 cherry2=105;RPL19A GFP CP2=104;CIT2-GFP pick2=102;AGP1-GFP pick2=96
O=C(COC(=O)CNS(=O)(=O)c1ccc(Br)cc1Cl)NCCc1ccccc1	105	101	107	106	109	·	·
O=C1Nc2ccccc2/C1=C/c1cnc(-c2ccccc2)[nH]1	184*	120	116	169*	161*	·	·	LAP4 cherry2=111;MEP2 cherry2=141;RPL19A GFP CP2=103;CIT2-GFP pick2=134;AGP1-GFP pick2=100
COc1ccc(N2C(=O)CC(Sc3ncn[nH]3)C2=O)c(OC)c1 (stereo not given)	88	96	97	124	103	0.61	·
COc1ccccc1NC(=O)c1cc(=O)[nH]c2ccccc12	99	100	90	83	98	·	·
CC1CCCCN1C(=O)C(=O)c1cn(CC(=O)N2CCCC2)c2ccccc12 (stereo not given)	102	92	106	103	106	·	·
O=C(Cc1cccs1)NNC(=S)NCc1ccc(Cl)cc1	92	92	98	96	103	·	·
COc1ccccc1-c1nnc(SCC(=O)N2CCOCC2)n1-c1ccccc1	100	95	99	98	103	·	·
O=C(CSc1nnc(-c2cccs2)n1C1CC1)NC1CCS(=O)(=O)C1 (stereo not given)	95	93	99	92	94	·	·
O=C(COC(=O)/C=C/c1cccc(F)c1)NC1CCCC1	94	93	92	103	85	·	·
N#Cc1c2ccc([N+](=O)[O-])cc2[n+]([O-])n1-c1ccccc1	95	93	53	165*	94	0.71	·	LAP4 cherry2=179*;MEP2 cherry2=136;RPL19A GFP CP2=119;CIT2-GFP pick2=111;AGP1-GFP pick2=89
CCCOc1ccc(C(=O)NNC(=S)NC(=O)CC)cc1	107	89	87	259*	81	1.4	3	Yeast autofl DR=0.93
CCOC(=O)C1=C(COC(=O)CNC(=O)c2ccc(C)cc2)NC(=O)NC1C (stereo not given)	87	62	88	82	85	·	·	LAP4 cherry2=98;MEP2 cherry2=98;RPL19A GFP CP2=99;CIT2-GFP pick2=104;AGP1-GFP pick2=101
CC1CCN(C(=O)C(=O)c2cn(CC(=O)N3CCCC3)c3ccccc23)CC1	114	96	104	101	159*	·	·	LAP4 cherry2=99;MEP2 cherry2=101;RPL19A GFP CP2=98;CIT2-GFP pick2=110;AGP1-GFP pick2=97
CC(C)(C)C(=O)NC(=S)NNC(=O)c1ccc(-c2ccccc2)cc1	126	89	88	246*	94	1.4	3	Yeast autofl DR=0.73
Cn1ncc(S(=O)(=O)Cc2ccccc2)c(Cl)c1=O	94	100	101	161*	93	0.2	3	Yeast autofl DR=0.84
Cc1ccc2cc(CN(c3ccccc3C)S(=O)(=O)c3ccccc3)c(=O)[nH]c2c1	106	96	97	95	100	·	·
O=Nc1ccc(O)c2ncccc12	105	94	105	114	103	·	·
C=CCN1C(=O)c2ccc(C(=O)NCCc3ccc(F)cc3)cc2C1=O	118	104	101	117	95	·	·
CN(c1ccccc1)c1nc(N)c([N+](=O)[O-])c(Nc2cccc(F)c2)n1	112	105	102	98	102	·	·
CN(Cc1ccccc1)C(=O)CCC1CCN(C(=O)c2ccccc2C(F)(F)F)CC1	114	97	106	99	157*	·	·	LAP4 cherry2=99;MEP2 cherry2=102;RPL19A GFP CP2=101;CIT2-GFP pick2=110;AGP1-GFP pick2=104
Cc1cc(NC(=O)C(C)SCC(=O)N(C)Cc2c(F)cccc2Cl)no1 (stereo not given)	100	100	101	97	93	·	·
S=C(NCCc1ccccc1)NC1CCCCCC1	95	107	101	111	105	·	·
Cc1nn(C)c(C)c1N1C(=O)c2cccc3c(Br)ccc(c23)C1=O	101	100	98	110	85	-0.2	·
SMILES	MEP2 TOR yeast	RPL19A TOR yeast	AGP1-GFP MLPCN	LAP4 TOR yeast	CIT2-GFP yeast	s288c autofluor	TORC1 bypass	others
Cc1ccc(NS(=O)(=O)c2ccc3[nH]c(=O)[nH]c3c2)cc1	92	95	107	122	95	·	·
COc1ccc(CN2CCN(S(=O)(=O)c3ccc(NC(C)=O)cc3)CC2)c(OC)c1OC	95	98	100	104	97	·	·
CC1CCCCN1C(=O)CSc1nnc(-c2cccnc2)o1 (stereo not given)	109	104	107	95	107	·	·
COc1ccc(CNC(=O)CN(C)S(=O)(=O)c2ccc(Br)s2)cc1	97	92	90	85	95	·	·
CCCCCC(=O)C(=O)c1ccc(O)cc1O	97	100	99	92	97	·	·
O=C(Nc1ccc(F)cc1)c1csc(Cc2ccccc2)n1	91	94	92	90	94	·	·

Screens: PubChem BioAssay, NMMLSC
